An excerpt weighted towards active compounds, which were near 2.4% of everything screened.
Cruzain Triton: cruzain (T. cruzi) inhibition with detergent. AID 1478. Potency, µM, without a hit: max response, negative = inhibition, most hits filed as inhibitors. P25779. purified cruzain, Z-FR-AMC fluorescence, 0.01% Triton. 200,000 tested, 0.43% active;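 further: plate controls were neutral wells for no effect and buffer without enzyme for full effect; nearly all actives have a fitted effect of over 40% in size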
Target sequence (P25779 123-467 limits assumed): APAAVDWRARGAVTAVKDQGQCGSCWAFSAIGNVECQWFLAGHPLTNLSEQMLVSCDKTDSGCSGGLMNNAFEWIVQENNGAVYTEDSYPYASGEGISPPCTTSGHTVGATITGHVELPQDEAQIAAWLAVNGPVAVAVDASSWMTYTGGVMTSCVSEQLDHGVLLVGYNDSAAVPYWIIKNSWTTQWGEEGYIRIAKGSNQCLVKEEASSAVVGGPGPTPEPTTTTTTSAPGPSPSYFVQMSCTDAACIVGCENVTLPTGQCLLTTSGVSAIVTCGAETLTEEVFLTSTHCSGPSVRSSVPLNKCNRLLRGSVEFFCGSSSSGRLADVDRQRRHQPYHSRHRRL
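Cruzain (1.5 nM) preincubated 15 min at RT with compound in 100 mM sodium acetate pH 5.5, 5 mM DTT, 0.01% Triton X-100. Reaction started with 2 uM Z-FR-AMC; AMC fluorescence (ex 360/em 450 nm) change over 60 s gave rate.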
Cruzain inh noDet: blocks cruzain activity in detergent-free assay. purified cruzain, Z-FR-AMC fluorescence, no detergent. 200,000 tested, 2.3% active. Potency, µM, for inactives: max response, negative = inhibition, most hits filed as inhibitors;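 further: plate controls were enzyme without inhibitor for no effect and buffer without enzyme for full effect; nearly all actives have a fitted effect of over 40% in size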
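Detergent-free condition (0.00005% Triton X-100) in acetate buffer pH 5.5 with DTT. 1.5 nM enzyme and compound were pre-mixed 15 min, then 2 uM Z-FR-AMC substrate added; reaction progress from fluorescence change between first and third reads (60 s).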
Active calls of the source: *; ? = inconclusive; ! = not active in a repeat. The call rests on the fitted dose curve; in most records, active means well fitted curve in the direction sought with a large enough effect; inconclusive means small, poorly fitted or top-dose-only effect, or another doubt; inactive means no such curve, though single readings can be large; an effect the other way counts as inactive or inconclusive. Potency means the concentration at half of the fitted maximal effect.

SMILES | Cruzain Triton | Cruzain inh noDet
Clc1cccc(/C=N\Nc2nccs2)c1 | 25µM* | 16µM*
O=C(Nc1ccccc1)c1nc2ccccc2s1 | -7% | -5%
Cc1ccc(-c2csc(NC(=O)c3cccc(S(=O)(=O)N4CCN(C)CC4)c3)n2)cc1 | -13% | -4%
CN1CCN(c2ncnc3ccc(-c4cccc(NS(C)(=O)=O)c4)cc23)CC1 | 0% | -3%
Cc1ccc(CNC(=O)CN(c2ccc(Cl)cc2Cl)S(=O)(=O)c2ccccc2)cc1 | -7% | 10%
CCc1c(C)c2cc(Cl)c(O)c(CN3CCCCC3)c2oc1=O | 32µM* | ?
NC(Cc1ccccc1)=NCC(=O)O | 5% | 4%
N#Cc1ccc(-c2csc(NNC(=O)c3ccccc3)n2)cc1 | 1% | ?
O=C1C(Nc2ccccc2)=C(N2CCCCC2)C(=O)c2ccccc21 | -12% | -22%
COc1ccccc1NC(=O)CN1C(=O)C2(SCC(=O)N2c2ccc(C)c(C)c2)c2ccccc21 (stereo not drawn) | -2% | -21%
CCCSc1nc2c(c(=O)[nH]c(=O)n2C)n1Cc1ccc(C)cc1 | 0% | -23%
N[C@H](C(=O)O)[C@@H](O)c1cnc[nH]1 | 1% | 6%
COc1ccc(C(=O)NCC(=O)OCC(=O)c2ccc3c(c2)OCCO3)cc1 | 16µM* | 13µM*
COc1cc(-c2nc(-c3ccc4c(c3)-c3ccccc3S4(=O)=O)c(-c3ccccc3)[nH]2)cc(OC)c1OC | -1% | -2%
COC(=O)N[C@@H](/C=C/c1ccccc1)/C(C(=O)OC)=C(\C)NCc1ccccc1 | 8% | -18%
COc1ccc(N2CCN(S(=O)(=O)c3cccc(C(F)(F)F)c3)CC2)cc1 | 2% | -2%
Clc1ccc(C2=C3CCCCn4c(-c5ccccc5)c[n+](c43)C2)cc1 | -13% | ?
CCOC(=O)c1cc(-c2ccccc2)n(-c2cccc(C(=O)Nc3ccc(OC)cc3)c2)c1C | -1% | 25µM*
O=C(COc1cc(O)c2c(=O)cc(-c3ccccc3)oc2c1)c1ccc(F)cc1 | -4% | 13µM*
CCC(C(=O)Nc1ccc(F)cc1F)n1nc(-c2ccccc2)c2c(c1=O)CCCC2 (stereo not drawn) | -5% | -10%
c1ccc2nc3ccccc3nc2c1 | -2% | -20%
COc1cc(/C=N/NC(N)=S)ccc1OCc1ccc(C)cc1 | 2.2µM* | 1µM*
Cc1cc(O)c(C)c2c1CC[C@H]1[C@H](C)C(=O)O[C@H]21 | -1% | -5%
c1coc(CN2CN=C(Nc3nc4ccccc4s3)NC2)c1 | ? | 13µM*
CCc1nn(CC(=O)NCCCc2ccccc2)c(=O)c2cc3ccccc3n12 | -1% | -1%
SMILES | Cruzain Triton | Cruzain inh noDet
Cc1ccc(C)c(N2CCN(S(=O)(=O)c3ccc(C(=O)N(C)C)s3)CC2)c1 | -6% | ?
Cc1ccc(NCC(=O)N/N=C\C(Br)=C\c2ccccc2)cc1 | 2% | 13µM*
N#Cc1c(-c2ccccc2)nc2n(-c3ccccc3)nc(C(=O)Nc3ccccc3)n2c1=O | 2% | 10µM*
CCOc1ccccc1NC(=O)C1CCN(S(=O)(=O)c2ccc3[nH]c4c(c3c2)CCCCC4)CC1 | -2% | 13µM*
CC(C)c1ccc(NC(=O)Cn2c(=O)n(CC3CCC(C(=O)NCCc4ccccc4)CC3)c(=O)c3ccccc32)cc1 (stereo not drawn) | -1% | -23%
O=C(CNc1cc(S(=O)(=O)N2CCCC2)ccc1OCC(F)(F)F)Nc1ccc(SC(F)F)cc1 | -8% | 16µM*
COc1ccc(Nc2nc(C)c3ccccc3n2)cc1 | -5% | -4%
CC1CCC(C(C)C)[C@H](OC(=O)c2ccccc2)C1 (stereo partly drawn) | 5% | -4%
COc1ccc(NC(C)C(=O)N/N=C/c2ccccc2OCc2cccc(Br)c2)cc1 (stereo not drawn) | -5% | ?
O=C(NCC(c1ccco1)S(=O)(=O)c1cccs1)c1ccc(F)c(F)c1 (stereo not drawn) | -1% | 4%
O=C(Nc1ncc(S(=O)(=O)c2ccc([N+](=O)[O-])cc2)s1)c1ccc2ccccc2c1 | 0% | 20µM*
COc1cc(/C=C2/SC(=S)N(CC(=O)Nc3nc4ccccc4s3)C2=O)cc(OC)c1OC | -4% | 13µM*
C=CCOC(=O)/C(=C/c1ccco1)NC(=O)/C=C/c1ccccc1 | 28µM* | -28%
O=C(Cn1c(=O)n(Cc2ccc3c(c2)OCO3)c(=O)c2ccccc21)N1CCCc2ccccc21 | -5% | 32µM*
Cc1nn(-c2ccccc2)c(C)c1/C=N/NC(=O)CSc1nnc(SCc2cccc3ccccc23)s1 | -4% | 4µM*
C=CCSc1nc2c(N)ncnc2n1[C@@H]1O[C@H](CO)[C@@H](O)[C@@H]1O | 2% | 6%
CCOc1sc2nc(C)n(CC(=O)Nc3cccc(C)c3)c(=O)c2c1C | 5% | 3%
O=C(NCc1ccc(Cl)cc1)c1cc2ccc3cccnc3c2[nH]1 | -6% | 25µM*
COC(=O)CSc1nnc([C@H](CC(C)C)NC(=O)OC(C)(C)C)o1 | ? | -24%
Cc1cccc(C2=NN(c3ccccc3)[C@H](CO)[C@H]2c2ccc(F)cc2)c1 | -13% | ?
Cc1ccc(NC(=O)CSc2nc(-c3ccc(C(C)(C)C)cc3)nc3cc(=O)[nH]n23)cc1C | -1% | 4µM*
O=C(NCCc1ccccc1)c1ccc2c(c1)N(Cc1ccc(F)cc1)C(=O)CS2 | 1% | -13%
OC[C@@H]1[C@@H](c2ccccc2)C(c2cccc(Cl)c2)=NN1c1ccccc1 | 2% | 25µM*
Cn1cccc1C(=O)N1CCC2(CCCN(c3ccccc3)C2)CC1 | -5% | 19%
O=C(NCCc1ccc(F)cc1)C(=O)NCC(c1ccc2c(c1)OCO2)N1CCOCC1 (stereo not drawn) | 0% | -9%
SMILES | Cruzain Triton | Cruzain inh noDet
CC(C)CCNC(=O)c1ccc(Cn2c(SCC(=O)NC(C)C)nc3ccccc3c2=O)cc1 | 0% | -1%
COc1ccc(Cn2c(SCc3ccccc3C)nc3cc(OC)c(OC)cc3c2=N)cc1 | 16µM* | ?
COc1ccc(S(=O)(=O)N(CC(=O)Nc2ccc(C)cc2)c2ccc(C)cc2)cc1OC | 1% | -3%
O=C1C(=C2CCCCC2)SC(=S)N1Cc1ccco1 | 20µM* | 16µM*
O=C(CC1S/C(=N/N=C/C=C/c2ccccc2)NC1=O)Nc1ccc(Cl)c(Cl)c1 (stereo not drawn) | -1% | 6.3µM*
CC(C)c1ccc(NC(=O)[C@H]2O[C@@H]3OC(C)(C)O[C@@H]3[C@H]3OC(C)(C)O[C@H]32)cc1 | -1% | 5%
COc1cccc(-c2ccc3ncnc(NC4CC4)c3c2)c1 | -7% | -7%
COc1ccc(-c2noc(CC(=O)N(C)c3cccc(C)c3)n2)cc1 | -4% | 5%
Cc1cccc2cc(C#N)c(NCCNC(=S)NCCCN3CCOCC3)nc12 | -8% | -3%
CCC1=C2CC[C@H]3C(=O)N(c4ccccc4)C(=O)[C@H]3[C@H]2[C@@]2(Cc3ccccc3)C(=O)N(CC(=O)OC)C(=O)N2C1=O | -6% | 8%
N#CCC(=N)N1CCN(c2ccccc2Cl)CC1 | -3% | 25µM*
COC(C)=O | 8% | 0%
CCOC(=O)c1cc2c(=O)n3ccccc3nc2n(CC2CCCO2)c1=NC(=O)c1cc(C)cc(C)c1 (stereo not drawn) | -2% | -5%
C[C@@H]1CC2(OC[C@]3(C)O[C@H]23)O[C@H]2C[C@@]3(C)[C@@H]4CC[C@H]5C(C)(C)C(O[C@@H]6OC[C@@H](O)[C@H](O)[C@H]6O)CC[C@@]56C[C@@]46CC[C@]3(C)[C@@H]12 (stereo partly drawn) | -9% | ?
Cc1ccc(-n2c3c(c(=O)[nH]c2=O)C(NC(=O)c2ccccc2F)(C(F)(F)F)C(=O)N3)cc1C (stereo not drawn) | -1% | -6%
CC(=O)c1cccc(NC(=O)Nc2nnc(N3CCCC3)s2)c1 | -7% | ?

Source: PubChem BioAssay (National Center for Advancing Translational Sciences (NCATS))
